Shown are actives, neighbours in structure and some others; about 0.99% of the full set was active somewhere.
TRPML1 agonist: human mucolipin-1 channel agonism | TRPML1-expressing cells, Ca2+ dye fluorescence, FDSS | activation, % (test concentration not listed) | hit rate 0.12% among 410,000 | AID 624414; in the data active means activation above about 50%; inconclusive means mostly about 30% to 49%
Target sequence (Q9GZU1 whole entry, looked up): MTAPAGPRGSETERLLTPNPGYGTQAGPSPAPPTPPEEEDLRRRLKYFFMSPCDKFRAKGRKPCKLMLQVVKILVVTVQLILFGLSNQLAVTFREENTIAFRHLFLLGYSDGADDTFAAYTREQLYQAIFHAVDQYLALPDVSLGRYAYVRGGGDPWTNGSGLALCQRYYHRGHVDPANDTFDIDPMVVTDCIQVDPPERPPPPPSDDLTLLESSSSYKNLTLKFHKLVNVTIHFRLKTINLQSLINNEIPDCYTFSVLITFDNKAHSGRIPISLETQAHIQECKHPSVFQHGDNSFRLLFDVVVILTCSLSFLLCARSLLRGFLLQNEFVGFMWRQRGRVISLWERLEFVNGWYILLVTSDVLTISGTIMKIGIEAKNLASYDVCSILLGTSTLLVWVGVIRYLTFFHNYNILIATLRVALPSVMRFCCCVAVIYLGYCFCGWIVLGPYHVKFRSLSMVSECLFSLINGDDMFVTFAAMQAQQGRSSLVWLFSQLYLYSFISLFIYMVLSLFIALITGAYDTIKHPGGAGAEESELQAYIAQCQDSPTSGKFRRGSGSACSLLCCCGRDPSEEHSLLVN
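Tet-induced TRPML1-DL cells, 1,500 per well, cultured overnight, were loaded with a no-wash Ca2+ dye for 45–90 min. Calcium fluorescence was recorded on the FDSS for 110 s after compound addition, before the EC80 agonist (4 uM 54-4) was added.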
TRHR ag: activates the human TRH receptor; activation, % at 2 µM; hit rate 0.18% among 360,000; TRHR cells, calcium flux fluo-8, FDSS agonist mode; AID 493084; P34981; in the data active means activation above about 30%
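Read-out: compound-evoked intracellular calcium rise in TRHR cells, fluo-8 dye, kinetic FDSS fluorescence at 1 s/cycle following a 10-cycle baseline. Cells cultured overnight before dye loading (30 min–1.5 h, RT).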
TRPV1 ag: activates the human vanilloid receptor TRPV1. TRPV1-expressing cells, Fluo-8 calcium influx, agonist mode. hit rate 0.19% among 320,000. AID 540275. activation, % at 8.33 µM; in the data active means activation above about 80%; inconclusive means between about 30% and that limit
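TRPV1-expressing cells were cultured overnight at 35.5C and loaded with Fluo-8 calcium dye for 40 to 90 min at room temperature. After a 10 s baseline, compound was added and calcium influx was read kinetically for 3 min (ex 480/em 520 nm).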
TRHR enhancer: TRH receptor (human) allosteric enhancement. hit rate 0.66% among 360,000. enhancement, % at 2 µM. TRHR cells, fluo-8 calcium fluorescence, EC20 TRH enhancement; in the data active means enhancement above about 30%
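Enhancer read-out: after compound pinning and an initial kinetic agonist-mode read, an EC20 of TRH (10 nM final) was injected and fluo-8 calcium signal (Ex 480/Em 530) followed at 1 s/cycle for 100 cycles in TRHR-expressing cells.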
TRPML1 blocker: inhibitors of human TRPML1 channel. hit rate 0.02% among 390,000. AID 624415. TRPML1-inducible cells, Ca2+ dye fluorescence, FDSS; hits give low values; inhibition of EC80 agonist-evoked calcium signal. activity change, negative = inhibition, % (test concentration not listed). Q9GZU1; in the data active means activity change below about -50%; inconclusive means between about -30% and that limit;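 further: stimulus is agonist 54-4 at its EC80 concentration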
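Tet-induced TRPML1-DL cells loaded with Ca8 no-wash calcium dye were read kinetically on FDSS. Compound addition was followed by EC80 agonist 54-4 (4 uM final); inhibition was read over 110 s.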
TRPV1 potentiator: human TRPV1 potentiation; Q8NER1; TRPV1-expressing cells, Fluo-8 calcium influx, capsaicin EC20 potentiation; potentiation, % at 8.33 µM; hit rate 0.02% among 320,000; in the data active means potentiation above about 80%; inconclusive means between about 30% and that limit
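Cells expressing TRPV1 were dye-loaded with Fluo-8 and read kinetically: 10 s baseline, 3 min after compound (agonist portion), then 2 min after EC20 capsaicin (allosteric enhancer portion). Calcium-bound dye fluorescence at 480/520 nm.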
A number is an active result; – = inactive; ? = inconclusive; · = not tested or not shown.

SMILES	TRPML1 agonist	TRHR ag	TRPV1 ag	TRHR enhancer	TRPML1 blocker	TRPV1 potentiator
CC(C)(C)c1ccc(C(=O)C[n+]2cc(Br)cc(Br)c2)cc1	–	·	·	·	·	·
O=C(C[N+]12CCCc3cccc(c31)CCC2)c1ccc(Cl)c2ccccc12	–	·	·	·	·	·
O=C(O)c1ccc(NC(=O)c2cc3c([nH]c2=O)CCCC3=O)cc1	–	·	·	·	·	·
CC(=O)N1CCN(Cc2ccc(Br)s2)CC1	–	–	–	30	–	–
CS(=O)(=O)N1CCC(Oc2ccccc2C(=O)N2CCCCC2CO)CC1 (stereo not given)	–	–	–	–	–	–
CC(=O)c1ccc([N+](C)(C)C)cc1	–	·	·	·	·	·
CCN1C(=NCc2cccc(C(F)(F)F)c2)N[C@@H](c2cccc(C(F)(F)F)c2)C(C(=O)OC)=C1C	–	·	·	·	·	·
COc1ccc(-c2cc3nc(C)c(CCC(=O)Nc4cccc(C(F)(F)F)c4)c(C)n3n2)c(OC)c1	–	–	·	32.0	–	·
CN(C)c1ccc(/C=C/C(=O)c2cccc(Br)c2)cc1	–	148	87	–	–	–
Cc1cnc(C(=O)OCC(=O)c2cc(C)n(CCc3ccc(F)cc3)c2C)cn1	–	·	·	·	–	·
COc1ccc(N2CCN(C(c3cc(OC)ccc3OC)c3nnnn3Cc3ccco3)CC2)cc1 (stereo not given)	–	–	–	39	–	–
COc1ccc(C(CNC(=O)c2nn(-c3ccccc3)c(=O)c3ccccc23)N2CCOCC2)cc1 (stereo not given)	–	–	–	32	–	–
CCc1nc2ccc(C(=O)Nc3ccc4c(c3)OCO4)cc2nc1CC	–	–	?	39	–	–
COc1cc(/C=C/C(=O)Nc2ccc3[nH]c(=O)[nH]c3c2)cc(OC)c1OC	–	–	–	–	–	–
C[C@H](CO)N1C[C@H](C)[C@@H](CN(C)S(=O)(=O)c2cccc(F)c2)OCc2cnnn2CCCC1=O	–	·	·	·	–	·
O=C1NC2(CCCCC2)C(=O)N1CCN1C(=O)c2ccccc2C1=O	–	–	–	–	–	–
CCOC(=O)c1cccc(NS(=O)(=O)c2cc3[nH]c(=O)c(=O)[nH]c3cc2C)c1	–	–	·	46	–	·
CN1CCN(c2ccnc(N(C)CCCCCCN)n2)CC1	–	·	·	·	·	·
O=C(Cc1ccccc1)NCCSC1CCCCC1	–	–	93.7	–	–	–
Cc1ccc2c(c1)nnn2C1CCN(C(=O)NCc2ccccc2)CC1	–	–	89	–	–	–
O=C(C[n+]1ccccc1Br)c1ccc(-c2ccccc2)cc1	–	·	·	·	·	·
O=C(c1cc(-c2ccccc2Cl)nc2ccccc12)N1CCC1	–	–	?	–	–	–
CN(C)c1ccc(C=O)c(O)c1	–	·	·	·	·	·
CNC(=O)c1cc(S(=O)(=O)N2CC(C)OC(C)C2)ccc1N1CCCCC1 (stereo not given)	–	–	–	41	–	–
COc1ccc(/C=C/C(=O)NCC(=O)N/N=C(/C)c2ccco2)cc1	–	–	–	–	–	–
SMILES	TRPML1 agonist	TRHR ag	TRPV1 ag	TRHR enhancer	TRPML1 blocker	TRPV1 potentiator
CN(C)CCNC(C(=O)Nc1cccc(S(=O)(=O)N2CCOCC2)c1)c1ccccc1 (stereo not given)	–	–	–	36	–	–
O=c1cc(N2CCCC2)c2ccccc2o1	–	–	–	35	–	–
Cc1cc(Cl)ccc1OC(C)C(=O)Nc1ccccc1N1CCOCC1 (stereo not given)	–	–	–	–	–	–
CC(=O)c1cccc(NC(=O)COc2ccccc2C(=O)Nc2ccccc2)c1	–	·	·	·	·	·
COC(=O)c1c(-c2ccccc2)csc1NC1=NS(=O)(=O)c2ccccc21	–	–	–	32	–	–
CN(C)c1ccc(/C=C/c2cccc3cc4ccccc4nc23)cc1	–	·	·	·	·	·
COc1ccc(/C=c2\s/c(=C/C(=O)c3ccc(C)cc3)[nH]c2=O)c(OC)c1	?	54	–	–	–	–
COc1ccccc1C(=O)COC(=O)C(CCSC)NC(=O)COc1ccccc1 (stereo not given)	–	–	–	30	–	–
C#CCN(Cc1ccc(OC)cc1)S(=O)(=O)C=C	–	·	·	·	·	·
Cc1cc2nc3c(=O)n(CCc4ccccc4)c(=O)[nH]c3nc2cc1N	114	142	?	–	–	–
O=C(NCC1COc2ccccc2O1)c1ccc(Br)s1 (stereo not given)	–	–	85	–	–	–
COc1ccc(N2CCN(CC(=O)Nc3c(C)cc(C)cc3C)CC2)cc1	–	–	–	–	–	–
c1cncc(-c2nn[nH]n2)c1	–	–	–	40.3	–	–
O=S(=O)(c1ccc2c(c1)OCCO2)N1CCN(S(=O)(=O)c2c(Cl)cc(C(F)(F)F)cc2Cl)CC1	·	–	·	–	·	·
Cc1cccc(C(=O)NC(=S)NNC(=O)c2cccs2)c1	–	42	?	–	–	–
CCn1nc(C)c(Br)c1-c1nc(CS(=O)(=O)c2ccsc2)no1	–	–	·	37	–	·
COc1ccc(N(CC(=O)NC2CCCC2)C(=O)c2ccc(C)s2)c(OC)c1	–	–	–	–	–	–
Cc1ccc(CNS(=O)(=O)NCc2ccccc2)cc1	–	–	–	37.8	–	–
CCN(CCN(C)Cl)/[N+]([O-])=N/Oc1ccc([N+](=O)[O-])cc1[N+](=O)[O-]	–	·	·	·	–	·
CN(C)CCNC(=O)C(=O)NCC1OCCN1S(=O)(=O)c1ccc([N+](=O)[O-])cc1 (stereo not given)	–	–	–	–	–	–
O=C(COc1ccccc1C(=O)Nc1ccccc1)NCCCCc1ccccc1	–	·	·	·	·	·
CC(C)Oc1ccc(NC(=O)c2ccncc2)cc1	–	–	86	–	–	–
CC(C)CCN1C(=O)c2cccc3c(N)ccc(c23)C1=O	89	·	·	·	–	·
NNC(=O)C(C(=O)OCc1ccccc1)c1ccccc1 (stereo not given)	·	–	·	–	·	·
CC1(C)CC(=O)c2c(noc2-c2ccccc2)C1	–	–	–	–	–	–
SMILES	TRPML1 agonist	TRHR ag	TRPV1 ag	TRHR enhancer	TRPML1 blocker	TRPV1 potentiator
O=C(COC(=O)C12CC3CC(CC(Cl)(C3)C1)C2)Nc1ccc2[nH]c(=O)[nH]c2c1	–	–	?	–	–	–
Cc1ccccc1OCC(=O)OCC(=O)Nc1cc(S(C)(=O)=O)ccc1Cl	–	–	–	37	–	?
O=C(C[n+]1ccccc1)c1ccc(I)cc1	–	·	·	·	·	·
Cc1sc2ncnc(OCC(=O)N3CC(=O)Nc4ccccc43)c2c1C	–	–	–	–	–	96
COCCn1nnnc1C(c1ccc(OC)cc1OC)N1CCN(c2ccccc2)CC1 (stereo not given)	–	–	–	–	–	–
O=C(NCc1ccc2c(c1)OCO2)c1cccc(S(=O)(=O)N2CCCC2)c1	–	–	–	–	–	–

Screens: PubChem BioAssay, National Center for Advancing Translational Sciences (NCATS)
